Screening data as filed in PubChem.
CCHFV vOTU inh – CCHFV vOTU protease inhibition | Pep-AMC fluorescence | inhibition, % at 11.5 µM | 370,000 compounds, 0.55% hits; in the data active = inhibition above about 30%; also: 0% = vehicle wells with enzyme and 100% = no enzyme wells
Mtb hypoxia inh – inhibitors of hypoxia-regulated fluorescent reporter in Mycobacterium tuberculosis; M. tuberculosis hypoxia-regulated fluorescent reporter, fluorescence; fluorescence inhibition, % (test concentration not listed); 300,000 compounds, 0.1% hits; in the data active = fluorescence inhibition mostly above about 23%, no sharp cut-off; inactive = mostly below about 17%
ugtP null kill – growth inhibition of S. aureus ugtP deletion strain; S. aureus RN4220 ugtP deletion, OD600 growth, 16 h; growth inhibition, % (no concentration beside the values); 330,000 compounds, 0.54% hits; AID 1259309; in the data active = growth inhibition above about 68%;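 also: plate controls were untreated wells for no effect and antibiotic for full effect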
RN4220 kill – kills Staphylococcus aureus RN4220 | S. aureus RN4220 growth, OD600, 16 h | inhibition, % (no concentration beside the values) | 330,000 compounds, 0.33% hits | AID 1259311; in the data active = inhibition above about 85%;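 also: plate controls were untreated cells for no effect and reference antibiotic for full effect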
RecA splice inh – Mtb RecA intein splicing inhibition; P9WHJ3; cell-free RecA intein splicing, fluorescence; inhibition, % (test concentration not listed); 290,000 compounds, 0.75% hits; in the data active = inhibition above about 30%;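 also: 0% = vehicle wells and 100% = reference inhibitor control wells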
BJeLR lethal – kills HRASV12-expressing BJeLR cells | inhibition, % (no concentration beside the values) | BJeLR (HRASV12) viability, CellTiter-Glo ATP luminescence, 48 h | 300,000 compounds, 0.17% hits | AID 1554; in the data active = inhibition above about 50%
* hit, by the source's call; . = no result given; + = active, no number. Compounds with a hit are over-represented: about 1.6% of the library has one in this group of screens.

SMILES	CCHFV vOTU inh	Mtb hypoxia inh	ugtP null kill	RN4220 kill	RecA splice inh	BJeLR lethal
CC(C)(C)C1CCc2sc(-c3nnc(CCl)o3)cc2C1 (configuration not stated)	1	18	11	1	51*	7
O=[N+]([O-])c1cccc2nc(-c3ccccc3)c(-c3ccccc3)nc12	2	-3	97*	3	6	9
CCCS(=O)(=O)c1nnnn1-c1cccc(OC)c1	.	17	42	16	91*	3
O=c1[nH]c(=O)n(C2CC(O)C(CO)O2)cc1I (configuration not stated)	-7	-2	-2	3	.	.
CCOC(=O)Cc1c(Sc2ccccc2)c2ccccc2n1C	12	14	95*	-9	-3	-6
Cc1ccc(Nc2c(-c3ccccn3)nc3cccc(C)n23)cc1	14	25	100*	101*	3	37
O=[N+]([O-])c1cc(F)c2cccnc2c1O	14	12	23	30	7	0
O=C(CNC(=O)c1ccc(S(=O)(=O)N2CCCC2)cc1)NN=Cc1ccccc1	.	1	-15	11	.	.
COc1ccc(C(=O)NNC2=C(C(=O)C(F)(F)F)CCC2)cc1	7	-3	97*	1	.	-7
COc1ccc(S(=O)(=O)N(CC(=O)NN=Cc2ccccc2C(=O)O)c2ccccc2OC)cc1	.	6	4	5	.	.
O=c1c2ccc(Cl)cc2nc(-c2cccc(C(F)(F)F)c2)n1O	11	.	100*	96*	3	26
Cc1cccc(N2CCc3c2nc2ccc(Br)cc2c3N)c1	-16	19	100*	99*	4	-1
CCOC(=O)C(O)(c1ccc(NC(=S)NC(=O)c2ccc(Cl)cc2Cl)cc1)C(F)(F)F (configuration not stated)	1	15	84*	24	4	12
CCc1nc(NC(C(=O)O)C(C)CC)c2oc3ccccc3c2n1 (configuration not stated)	.	.	0	4	.	.
CC(C)Sc1cc(N2CCOCC2)nc(-c2ccccc2)n1	-12	3	98*	-8	5	0
Cn1cnc(Sc2ncnc3nc[nH]c23)c1[N+](=O)[O-]	11	.	.	.	-4	54*
Cc1ccc(S(=O)(=O)N2C(c3cccc(C)c3)CC=C(C(=O)O)C2c2ccccc2)cc1 (configuration not stated)	.	12	62	20	.	.
Cc1ccc(C)c(NS(=O)(=O)c2ccc(-c3cnc(C4CC4)o3)cc2)c1	18	2	-8	25	12	52*
Oc1ccc(-c2cccc(-c3ccc(O)cc3)n2)cc1	2	13	99*	98*	5	8
O=C1C2=C(NC(=S)NC2c2ccc(Cl)cc2)NC(c2ccc(Cl)cc2)N1c1ccc(Cl)cc1 (configuration not stated)	19	0	93*	100*	37*	-5
CNc1ccc(Br)cc(C(=O)/C=C/c2ccc(OC)cc2OC)c1=O	10	13	98*	-7	11	5
CC(C)NC(=O)N(C)CC1Oc2ccc(NC(=O)CCN3CCOCC3)cc2CC(=O)N(C(C)CO)CC1C (configuration not stated)	.	8	4	2	.	.
O=[N+]([O-])c1ccc(NN=Cc2c[nH]c3ccccc23)c(S(=O)(=O)Nc2ccc(Cl)cc2)c1	.	20	99*	81	.	.
CCOC(=O)c1nn(-c2ccc(F)cc2)c2c1CCC2=Cc1ccccc1	.	-5	-16	8	.	.
COc1cc(/C=C2/C(=O)CNC2=O)ccc1O	16	.	.	.	3	-3
SMILES	CCHFV vOTU inh	Mtb hypoxia inh	ugtP null kill	RN4220 kill	RecA splice inh	BJeLR lethal
CCc1nnc(N/N=C/c2c(Cl)cccc2Cl)n1N	77*	.	.	.	5	3
CCN(CC)c1ccc(NC(=O)COC(=O)C2CCN(c3ccc(C(F)(F)F)cn3)CC2)cc1	-3	0	4	1	.	.
O=C(O)c1ccccc1C(=O)Nc1ccccc1	-4	-2	-1	2	0	3
O=C(O)CC1c2ccccc2S(=O)(=O)N1c1ccccc1 (configuration not stated)	.	-1	-11	4	.	.
CC(=O)NC(=S)Nc1sc2c(c1C#N)CCCCC2	-7	7	2	6	-6	7
CCOc1ccc2nc(SCC(=O)N3c4ccccc4Sc4ccccc43)sc2c1	1	1	26	-3	1	-6
O=C(CCl)Nc1sccc1C(=O)c1ccccc1	-3	.	4	6	57*	17
CC(=O)N1CCc2cc(S(=O)(=O)CCC(=O)Nc3ccc4c(c3)OCCO4)ccc21	-1	.	0	2	-2	3
O=C(OCC#CCSc1nnc(-c2ccc(Br)cc2)o1)c1ccco1	-7	35*	9	10	1	-8
O=C1Nc2ccccc2/C1=C\C(=O)c1ccccc1	2	3	98*	98*	3	32
O=C1NC(=O)C(=Cc2ccccc2OCCOc2ccc([N+](=O)[O-])cc2)C(=O)N1	.	7	-4	28	.	.
CCN1C(=NCCCOC(C)C)NC(c2ccccc2)C(C(=O)OC)C1C (configuration not stated)	.	9	-6	4	.	.
COc1ccc(S(=O)(=O)Nc2ccc3c(c2)C(=O)N(C(C)CO)CC(C)C(CN(C)S(=O)(=O)c2ccc(F)cc2)O3)cc1 (configuration not stated)	.	-3	8	5	.	.
CC(=O)NC1C(=O)N(CCN2CCOCC2)c2ccc(Cl)cc21 (configuration not stated)	-7	.	.	.	46*	-2
CC(/C=C1\SC(=S)N(NC(=O)c2cccc(O)c2)C1=O)=C\c1ccccc1	13	6	-2	37	31*	5
CC1CN(C(C)CO)C(=O)c2cccc(NC(=O)Nc3ccc(F)cc3)c2OC1CN(C)Cc1ccccc1 (configuration not stated)	.	4	3	1	.	.
CCC(=O)NC(c1ccc(C)cc1)c1cc([N+](=O)[O-])c2cccnc2c1O (configuration not stated)	17	5	95*	94*	5	12
COc1ccccc1-c1sc2ccccc2c1-c1ccc2c(c1)OCCO2	6	5	99*	-10	.	.
CCc1nnc(NN=Cc2ccc(OC(C)=O)c(OC)c2)n1N	.	7	9	6	.	.
Cc1cc(COC(=O)C2N3C(=O)C(NC(=O)COc4ccccc4)C3SC2(C)C)on1 (configuration not stated)	.	6	100*	100*	.	.
CC(=O)c1cccc(NC(=O)CCCOc2ccc(C)cc2)c1	2	+	2	1	2	-10
CCCc1nnc(NC(=O)c2c(O)c3cccc4c3n(c2=O)CCC4)s1	.	3	96*	88*	4	-20
Cc1noc(C)c1NC(=O)Nc1cccc2c1OC(CN(C)C(=O)Nc1ccc(C(F)(F)F)cc1)C(C)CN(C(C)CO)C2=O (configuration not stated)	.	-4	-11	0	.	.
CC1CN(C(C)CO)C(=O)c2cccc(NS(=O)(=O)c3cn(C)cn3)c2OC1CN(C)Cc1ccncc1 (configuration not stated)	.	13	2	3	.	.
COC(=O)c1sc(-c2cccs2)cc1NC(=O)/C=C/C(=O)O	-9	.	.	.	42*	3
O=C(Cc1ccccc1)NCC(=O)N/N=C/c1ccc([N+](=O)[O-])s1	31*	.	.	.	-4	7
